Compound activity as filed in PubChem BioAssay.
Only a selection was taken, and hits are over-represented in it overall.
Dicer processing: inhibitors of Dicer pre-microRNA processing, primary screen, biochemical, cat-ELCCA, chemiluminescence. Endoribonuclease Dicer (Homo sapiens), Q9UPY3. cat-ELCCA pre-miR-21 Dicer processing; hits give high values. z-score at 25 µM. actives 6% (n = 47,000). AID 1347074, 2019; in the data active means z-score above about 3, passing the limit was not always enough;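 further: plate controls were vehicle for no effect and no enzyme for full effect; higher signal means more uncleaved substrate so more Dicer inhibition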
* hit, by the source's call.

SMILES | Dicer processing
CSc1sc(C#N)c2c1/C(=N/OC(C)=O)CCC2 | -1
O=C(CSc1nc(C(F)(F)F)cc(=O)[nH]1)c1ccc(Cl)cc1 | -1.2
COc1ccc(O)c(C2=NN3C(C2)c2cccc(OC)c2OC3c2cccc(O)c2)c1 (stereo not given) | 5.1*
c1nc(N2CCCC2)c2c3c(sc2n1)CCCC3 | -0.19
N#CCSc1nnc(-n2cccc2)s1 | -0.71
CCCOc1ccc(C2c3c(oc4ccc(C)cc4c3=O)C(=O)N2CCCN(C)C)cc1 (stereo not given) | -0.21
Cc1ccc2oc(=O)n(Cc3ccc(OC(C)C)cc3)c2c1 | 3.2*
CCCC(=O)N(c1ccc2oc(=O)sc2c1)S(=O)(=O)c1ccc(Br)cc1 | 1.1
O=C(CC1Sc2ccccc2NC1=O)Nc1ccc(Cl)cc1 (stereo not given) | -0.08
COC(=O)c1ccc(CSc2nnc(-c3ccc(C(F)(F)F)cc3)n2Cc2ccco2)o1 | 0.44
Cc1cc2n(n1)C(/C=C\c1ccccc1)Nc1c(C)cccc1-2 (stereo not given) | 6*
O=C(N1CCN(CCO)CC1)N1c2ccccc2C=Cc2ccccc21 | -0.57
COC(=O)c1cc(S(=O)(=O)n2nc(C)cc2C)c(N2CCCC2)cc1N1CCCC1 | 1.1
COc1ccc(C2CC(=O)C3=C(C2)Nc2ccccc2NC3c2ccc3c(c2)OCO3)cc1OC (stereo not given) | 2.1
Cc1cc(=O)[nH]c(/N=C(\N)Nc2ccc(Cl)c(Cl)c2)n1 | -0.19
C=CCN1C(=O)SC(CC(=O)O)C1=O (stereo not given) | -0.77
N#Cc1ncoc1-c1ccc(C(F)(F)F)cc1 | 0.41
CCCOC(=O)C1=C(C)NC2=C(C(=O)CC(c3cccs3)C2)C1c1coc2ccc(C)cc2c1=O (stereo not given) | -0.42
COc1cc(/C=N/n2cnc3c(sc(=S)n3C)c2=O)ccc1O | -1.7
O=C1S/C(=C\c2ccc(F)cc2)C(=O)N1c1ccccc1 | 1.3
O=C(NC(=O)c1ccccc1O)c1ccc(F)cc1 | -1.2
Cc1ccc(/C(O)=C2/C(=O)C(=O)N(CCN(C)C)C23C(=O)N(C)c2ccccc23)cc1F (stereo not given) | -2.7
CCOc1cccc(C2Nc3c(C)cccc3-c3cc(C)nn32)c1O (stereo not given) | 2.7
O=C(Nc1ccc(N2CCOCC2)cc1)c1cc2cc(Cl)ccc2[nH]1 | 4*
CCCCN1Cc2c(n(CC(=O)c3ccccc3)c3cc(-c4ccccc4)nn3c2=O)C1=O | 3.1*
SMILES | Dicer processing
Cc1cc(=O)oc2cc(NS(=O)(=O)c3ccccc3)ccc12 | 1.4
Clc1ccc2nc3c(nc2c1)Nc1ccccc1S3 | 0.76
O=C(c1ccccc1)c1cc2c(cc1Br)OCCCO2 | -0.29
Cc1nn2c3c(cnc2c1-c1ccccc1)C(=O)CC(/C=C/c1ccccc1)C3 (stereo not given) | 0.63
COc1ccc(/C=C/c2sc3ccccc3[n+]2CCCS(=O)(=O)[O-])c(OC)c1 | 0.14
CCCNC(=S)/N=C(\N)N1CCOCC1 | -0.24
CCCCn1c(=O)c2c(nc3n2CCN3c2ccc(OC)cc2)n(C)c1=O | -1.3
Cc1ccccc1CO/N=C\c1[nH]ncc1Br | 0.24
Clc1ccccc1/C=N/Nc1ncc(-c2ccc3c(c2)OCCCO3)s1 | 0.89
CN(/N=C/c1ccccc1Cl)c1ncc(C(F)(F)F)cc1Cl | -0.08
CS/C(NCc1ccco1)=C(/C#N)S(=O)(=O)c1ccc(Cl)cc1 | -1.1
CCc1c(C)sc(NC(=O)c2cc3n(n2)C(C(F)(F)F)CC(c2ccco2)N3)c1C#N (stereo not given) | 4*
N#Cc1ccc(CNC(=S)Nc2ccccc2Cl)cc1 | 1.5
CC(=O)/C(C=Nc1cccc(F)c1C#N)=C(\C)O | 10
O=C1CC(c2cccs2)CC2=C1C(c1cccc(O)c1)Nc1ccccc1N2 (stereo not given) | 3.2*
COc1cc2c(cc1OC)CN(C(=O)c1ccco1)CC2 | 5*
COC(=O)c1cn(CC(=O)N2CCOCC2)c2ccccc12 | 6*
Cc1nc(N2CCN(c3ccccc3)CC2)nc2c1C(=O)CC(C)C2 (stereo not given) | 0.21
CCOC(=O)c1cc(C#N)c(Sc2n[nH]c(=O)n2C(C)C)nc1C(F)(F)F | -0.78
CSc1ccccc1NC(=O)CCSc1nc(-c2ccco2)cc(C(F)(F)F)n1 | -1
COC(=O)c1sc(-c2ccc(Cl)cc2)cc1NC(=O)c1cc(C)nn1C | -0.98
COc1ccc(C2C(=O)c3ccccc3C2=O)cc1OC | 1.4
Cc1onc(-c2ccccc2)c1CNS(=O)(=O)c1ccc(-c2cnco2)cc1 | -0.38
O=C(Cn1nc(C(F)(F)F)c2c1CCCC2)N1CCCc2ccccc21 | 0.09
CCOC(=O)c1c(C)n(-c2ccccc2)c2ccc(OC(=O)c3cccs3)cc12 | 1.4
SMILES | Dicer processing
Cc1cnc(NC(=O)c2ccccc2)c(Br)c1 | -2.4
S=C(NCCc1ccccc1)Nc1cccc(Cl)c1Cl | 0.28
CCCSc1nnc2c(n1)OC(c1ccc([N+](=O)[O-])o1)Nc1ccccc1-2 (stereo not given) | 0.13
Fc1cccc(Cl)c1CSc1nncn1-c1ccc(OCc2ccccc2)cc1 | -0.92
COc1cccc(NC(=S)C(C#N)C(=O)N2CCC(C)CC2)c1 (stereo not given) | -1.4
O=C(NCc1ccco1)c1cc2n(n1)C(C(F)(F)F)CC(c1ccc3c(c1)OCO3)N2 (stereo not given) | 3.8*
COC(=O)CN1c2ccccc2NC2=C(C(=O)CC(C)(C)C2)C1c1cccs1 (stereo not given) | 26
O=C(c1ccc(Cl)cc1)C(Sc1ccc(Cl)cc1)c1ccccc1 (stereo not given) | -1
Nc1ccc(Oc2ccc3nc(-c4ccc(N)cc4)[nH]c3c2)cc1 | 0.25
CCCc1nnc2c3c4c(sc3ncn12)CC(C)CC4 (stereo not given) | 4.8*
Fc1ccc(-c2cn3cccc(OCc4ccc(Cl)c(Cl)c4)c3n2)cc1 | -0.76
CCOC(=O)c1ccc(-n2c(C)c3c(OCC)cccc(=O)c3c2C)cc1 | 3.6*
C#CCOC(=O)CCCN1C(=O)c2cccc3cccc(c23)C1=O | -1.5
CCCOCCOC(=O)C1=C(C)NC2=C(C(=O)CC(C)(C)C2)C1c1ccsc1 (stereo not given) | 5.1*
O=C1C=C(NCc2ccccc2)CC(c2ccc(Cl)cc2)C1 (stereo not given) | 0.83
O=C1C2C3c4ccccc4C(CO)(c4ccccc43)C2C(=O)N1c1ccc(F)cc1 (stereo not given) | 4.9*
c1ccc(Cc2nnc3sc(-c4ccco4)nn23)cc1 | -0.3
FC(F)(F)COc1ccc(-c2n[nH]c(=S)n2-c2ccc(Cl)cc2)cn1 | -0.82
CSc1nccc(-c2ccc(Cl)cc2)n1 | 0.31
CC(C)(C)c1csc(N/N=C/c2cccs2)n1 | -6.1
Cc1onc(-c2ccccc2)c1C(=O)NC1CCSC1=O (stereo not given) | -0.7
c1cc(CNc2ccc3c(c2)OCO3)ccn1 | 1.7
Cc1cc2n(n1)C(c1ccccc1O)Nc1ccccc1-2 (stereo not given) | 0.37
Cc1nn(-c2ccccc2)nc1C(=O)NNC(=O)c1ccccc1N | 0.74
Cc1cc(=O)[nH]c(SCCOc2ccc(C)c(C)c2)n1 | -1.3
SMILES | Dicer processing
O/N=C1/c2ccccc2-c2ccc(I)cc21 | 4.8
Cc1cc(=O)[nH]c(-c2cccc(Cl)c2)n1 | 1.2
Cn1cnnc1SCC(=O)Nc1nc2ccccc2s1 | 2.8
c1ccc2c(c1)NC(c1c[nH]c3ccccc13)N2 | 1.5
O=[N+]([O-])c1cccc(C2=NNC(O)(C(F)(F)F)C2)c1 (stereo not given) | -0.2
O=C(/C=C/c1ccccc1)NC(=S)Nc1ccc(OC(F)(F)F)cc1 | -0.76
Cc1ccc(-c2n[nH]c(=O)c3ccccc23)cc1S(=O)(=O)NC(C)C | 3.6*
CCc1c(C(=O)OC)c2cc(NS(C)(=O)=O)ccc2n1S(C)(=O)=O | 0.54
